Drawing on PubChem BioAssay AID602229 (The Scripps Research Institute Molecular Screening Center, 2012), this text covers inhibition for 15 molecules.

Molecules are shown by their SMILES. Screen size: about 360,000 compounds; about 1,300 (0.36%) were called active. Shown is part of a subset that was picked to be rich in actives. Values without a mark were called inactive.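 Rule for the calls: active = inhibition above the mean of all tested compounds plus 3 SD (cut at about 70% in these data); inactive = the rest.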

In general, inhibition refers to the change of the read-out against control, counted positive when it falls.

Photoreceptor-specific nuclear receptor (Homo sapiens), sequence (Q9Y5X4 whole entry, looked up, the tested form may be a part): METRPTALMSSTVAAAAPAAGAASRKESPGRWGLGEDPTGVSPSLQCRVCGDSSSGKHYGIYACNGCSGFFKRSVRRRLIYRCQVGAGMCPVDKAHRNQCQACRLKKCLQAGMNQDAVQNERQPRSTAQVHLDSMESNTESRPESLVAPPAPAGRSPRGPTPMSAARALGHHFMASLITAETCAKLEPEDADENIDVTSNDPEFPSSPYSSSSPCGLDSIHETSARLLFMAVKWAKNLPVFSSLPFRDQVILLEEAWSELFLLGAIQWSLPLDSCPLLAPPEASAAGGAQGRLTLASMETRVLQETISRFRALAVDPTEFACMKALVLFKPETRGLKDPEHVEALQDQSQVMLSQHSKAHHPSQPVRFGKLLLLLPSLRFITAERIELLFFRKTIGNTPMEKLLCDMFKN

This test addresses Photoreceptor-specific nuclear receptor (Homo sapiens) (UniProt Q9Y5X4). The test is described as follows: NCOR release from NR2E3 in cells – cell-based, luminescence, CHO-S, Gal4-NCOR/VP16-NR2E3, primary screen (AID 602229).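 Note: 0% = DMSO with NR2E3 transfected cells and 100% = cells lacking NR2E3 construct; higher means lower luciferase signal from less NR2E3 corepressor binding.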 Particulars: CHO-S Gal4-NCOR/VP16-NR2E3 two-hybrid, luciferase; at 3.98 µM; hits give high values.
For `CCC(C)(O)C(=O)OC1C(=O)OC2CC3C(C)=CC(=O)C(O)C3(C)C3C4(O)OCC23C1C(C)C4O` (stereo not given), the inhibition is 99% (active).

In the case of `CC(C)CN1Cc2cc(N3CCCCC3)ccc2-n2nncc2C1`, the inhibition is 3.03%.

Consider `Cn1c(O)c(C(=Nc2ccc(F)cc2)c2ccccc2)c(=O)n(C)c1=O`, for which the inhibition was -24.4%.

`COC(=O)C1=C(c2ccc(F)cc2OCc2ccccc2)C[C@@H]2CC[C@H]1N2C(=O)NCc1ccc(C(C)(C)C)cc1`: the inhibition is 8.82%.

In the case of `COC(=O)N(c1ccc(OC)cc1)P1(=S)OCCC(C)O1` (stereo not given), the inhibition is -15.4%.

Consider `COc1cccc(-c2nc3ccc(N4CCN(C)CC4)cc3[nH]2)c1`, for which the inhibition is -20.1%.

For the molecule `CNC(=O)N(C)c1nnc(C(C)(C)C)s1`, the inhibition is -10.2%.

Turning to `COc1ccc(Br)cc1CNCCc1cccc(Cl)c1`, the inhibition is 24.3%.

As for `CCCCCCCCCCCCn1ccc(=N)cc1`, the inhibition was 94% (active).

Regarding `Nc1ccc(Cc2ccc(N)c(Cl)c2)cc1Cl`, the inhibition is -10.5%.

As to `CN(C)P(=S)(Nc1ccccc1)C(Cl)(Cl)Cl` (stereo not given), the inhibition was 5.18%.

As for `CCC(=O)OC(Cc1ccccc1)(c1ccccc1)C(C)CN(C)C` (stereo not given), the inhibition was -18.8%.

For the molecule `CC(=O)OC1C2(CC3N4C(=O)C5(CO)SSC4(CC31O)C(=O)N5C)OC(C)C(C)(C)C2=O` (stereo not given), the inhibition is 99.4% (active).

`Cc1nn(-c2ccccc2)c(C)c1NC(=O)COC(=O)Cc1ccccc1`: the inhibition was 8.66%.

On to `CC(=NCC1CCCO1)c1c(O)n(-c2ccccc2)c(=O)[nH]c1=O` (stereo not given), for which the inhibition is 0.24%.
